{"source": "PubChem BioAssay (EPA / NIEHS)", "note": "Activity calls are given as the source filed them. How the source made its calls: active means hit-call score of the fitted dose curve at least 0.9, where 1 is the maximum; inactive means score below 0.9."}
{"read-out": "growth arrest and DNA damage 45 (GADD45B), GADD45B (gene 4616)", "experiment": "LTEA_HepaRG_GADD45B: Life Technologies and Expression Analysis (LTEA) Assay for growth arrest and DNA damage 45 (GADD45B) using HepaRG (AID 2283461)", "conditions": "mRNA level, 48 h; actives raise or lower the signal", "summary_of_the_method": "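Transcript level quantified by Fluidigm TaqMan qRT-PCR with three housekeeping genes for normalization, analyzed for up- or down-regulation against 0.5% DMSO. HepaRG cultures dosed 48 h at eight half-log concentrations up to 100 uM, duplicates.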"}
{"smiles": "COC(=O)N(C(=O)N1CO[C@@]2(C(=O)OC)Cc3cc(Cl)ccc3C2=N1)c1ccc(OC(F)(F)F)cc1", "AC50": "8.78 µM (active)"}
{"smiles": "CC1(C)C(C=C(Cl)Cl)C1C(=O)OC(C#N)c1cccc(Oc2ccccc2)c1", "note": "(stereo not given)", "outcome": "inactive"}
{"smiles": "Cc1cc(C)nc(Nc2ccccc2)n1", "outcome": "inactive"}
{"smiles": "O=c1n(Cl)c(=O)n(Cl)c(=O)n1Cl", "outcome": "inactive"}
{"smiles": "CO/N=C(/C1=NOCCO1)c1ccccc1Oc1ncnc(Oc2ccccc2Cl)c1F", "AC50": "29.7 µM (active)"}
{"smiles": "COCC(=O)N(c1c(C)cccc1C)C(C)C(=O)OC", "note": "(stereo not given)", "outcome": "inactive"}
{"smiles": "C=CCOC(=O)C(C)(C)OC(=O)c1cc(-n2c(=O)cc(C(F)(F)F)n(C)c2=O)ccc1Cl", "outcome": "inactive"}
{"smiles": "COC(=O)c1c(C(F)F)nc(C(F)(F)F)c(C2=NCCS2)c1CC(C)C", "outcome": "inactive"}
{"smiles": "CN=C=S", "outcome": "inactive"}
{"smiles": "CC(C)NC(=O)N1CC(=O)N(c2cc(Cl)cc(Cl)c2)C1=O", "AC50": "26.3 µM (active)"}
{"smiles": "COc1cc(OC)nc(NC(=O)NS(=O)(=O)c2ncccc2OCC(F)(F)F)n1", "outcome": "inactive"}
{"smiles": "COP(=O)(OC)O/C(C)=C/C(=O)N(C)C", "outcome": "inactive"}
{"smiles": "CCOc1cc(C(C)(C)C)ccc1C1COC(c2c(F)cccc2F)=N1", "note": "(stereo not given)", "outcome": "inactive"}
{"read-out": "ABC Transporter (ABCC3), ABCC3 (gene 8714)", "experiment": "LTEA_HepaRG_ABCC3: Life Technologies and Expression Analysis (LTEA) Assay for ABC Transporter (ABCC3) using HepaRG (AID 2283462)", "conditions": "mRNA level, 48 h; actives raise or lower the signal", "summary_of_the_method": "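Transcript level by TaqMan qRT-PCR, normalised to three housekeeping genes, fitted in both directions relative to vehicle. Chemicals tested in duplicate at eight half-log concentrations up to 100 uM for 48 h on HepaRG cells (0.5% DMSO).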"}
{"smiles": "CNC(=O)Oc1cccc2ccccc12", "outcome": "inactive"}
{"smiles": "CCSC(=O)N1CCCCCC1", "outcome": "inactive"}
{"smiles": "COc1ccc(-c2ccccc2)cc1NNC(=O)OC(C)C", "outcome": "inactive"}
{"smiles": "CC(C)=CC1C(C(=O)OCc2coc(Cc3ccccc3)c2)C1(C)C", "note": "(stereo not given)", "outcome": "inactive"}
{"smiles": "OC(c1ccc(Cl)cc1)(c1ccc(Cl)cc1)C(Cl)(Cl)Cl", "outcome": "inactive"}
{"smiles": "COC(=O)NS(=O)(=O)c1ccc(N)cc1", "outcome": "inactive"}
{"smiles": "CC(C)Oc1cccc(NC(=O)c2ccccc2C(F)(F)F)c1", "outcome": "inactive"}
{"smiles": "CS(=O)(=O)c1cc(C(F)(F)F)ccc1C(=O)c1cnoc1C1CC1", "outcome": "inactive"}
{"smiles": "CCOP(=O)(OCC)Oc1nc(Cl)c(Cl)cc1Cl", "AC50": "80.5 µM (active)"}
{"smiles": "CCOP(=S)(OCC)Oc1nc(Cl)n(C(C)C)n1", "AC50": "50 µM (active)"}
{"smiles": "CCOc1nc(F)cc2nc(S(=O)(=O)Nc3c(Cl)cccc3Cl)nn12", "outcome": "inactive"}
{"smiles": "COP(=S)(OC)SCn1nnc2ccccc2c1=O", "outcome": "inactive"}
{"smiles": "CNC(=O)N(C)c1nnc(C(C)(C)C)s1", "outcome": "inactive"}
{"smiles": "Clc1nc(Cl)nc(Nc2ccccc2Cl)n1", "outcome": "inactive"}
{"smiles": "Nc1c(Cl)c(Cl)nc(C(=O)O)c1Cl", "outcome": "inactive"}
{"smiles": "Nc1c(Cl)c(F)nc(OCC(=O)O)c1Cl", "outcome": "inactive"}
{"smiles": "CC1(C)CCC(=Cc2ccc(Cl)cc2)C1(O)Cn1cncn1", "note": "(stereo not given)", "outcome": "inactive"}
{"smiles": "CSC(=O)c1c(C(F)F)nc(C(F)(F)F)c(C(=O)SC)c1CC(C)C", "outcome": "inactive"}
{"smiles": "CCCCC(C#N)(Cn1cncn1)c1ccc(Cl)cc1", "note": "(stereo not given)", "outcome": "inactive"}
{"smiles": "O=C(O)c1c(Cl)ccc2cc(Cl)cnc12", "outcome": "inactive"}
{"smiles": "O=P(O)(O)CCCl", "outcome": "inactive"}
{"smiles": "Cc1cnc(C2=NC(C)(C(C)C)C(=O)N2)c(C(=O)O)c1", "note": "(stereo not given)", "outcome": "inactive"}
{"smiles": "CCOC(=O)C(C)OC(=O)c1cc(Oc2ccc(C(F)(F)F)cc2Cl)ccc1[N+](=O)[O-]", "note": "(stereo not given)", "outcome": "inactive"}
{"smiles": "COC(=O)N(C(=O)N1CO[C@@]2(C(=O)OC)Cc3cc(Cl)ccc3C2=N1)c1ccc(OC(F)(F)F)cc1", "outcome": "inactive"}
{"smiles": "CC1(C)C(C=C(Cl)Cl)C1C(=O)OC(C#N)c1cccc(Oc2ccccc2)c1", "note": "(stereo not given)", "outcome": "inactive"}
{"smiles": "Cc1cc(C)nc(Nc2ccccc2)n1", "outcome": "inactive"}
{"smiles": "O=c1n(Cl)c(=O)n(Cl)c(=O)n1Cl", "outcome": "inactive"}
{"smiles": "CO/N=C(/C1=NOCCO1)c1ccccc1Oc1ncnc(Oc2ccccc2Cl)c1F", "AC50": "6.69 µM (active)"}
{"smiles": "COCC(=O)N(c1c(C)cccc1C)C(C)C(=O)OC", "note": "(stereo not given)", "outcome": "inactive"}
{"smiles": "C=CCOC(=O)C(C)(C)OC(=O)c1cc(-n2c(=O)cc(C(F)(F)F)n(C)c2=O)ccc1Cl", "outcome": "inactive"}
{"smiles": "COC(=O)c1c(C(F)F)nc(C(F)(F)F)c(C2=NCCS2)c1CC(C)C", "outcome": "inactive"}
{"smiles": "CN=C=S", "outcome": "inactive"}
{"smiles": "CC(C)NC(=O)N1CC(=O)N(c2cc(Cl)cc(Cl)c2)C1=O", "outcome": "inactive"}
{"smiles": "COc1cc(OC)nc(NC(=O)NS(=O)(=O)c2ncccc2OCC(F)(F)F)n1", "outcome": "inactive"}
{"smiles": "COP(=O)(OC)O/C(C)=C/C(=O)N(C)C", "outcome": "inactive"}
{"smiles": "CCOc1cc(C(C)(C)C)ccc1C1COC(c2c(F)cccc2F)=N1", "note": "(stereo not given)", "outcome": "inactive"}
{"read-out": "ABC Transporter (ABCB11), ABCB11 (gene 8647)", "experiment": "LTEA_HepaRG_ABCB11: Life Technologies and Expression Analysis (LTEA) Assay for ABC Transporter (ABCB11) using HepaRG (AID 2283463)", "conditions": "mRNA level, 48 h; actives raise or lower the signal", "summary_of_the_method": "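ABCB11 transcript levels are read by Fluidigm TaqMan qRT-PCR after 48 h chemical treatment of human HepaRG cells. Concentrations span 100 uM downward in half-log steps with 0.5% DMSO; gain or loss is fitted against DMSO controls.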"}
{"smiles": "CNC(=O)Oc1cccc2ccccc12", "outcome": "inactive"}
{"smiles": "CCSC(=O)N1CCCCCC1", "outcome": "inactive"}
{"smiles": "COc1ccc(-c2ccccc2)cc1NNC(=O)OC(C)C", "outcome": "inactive"}
{"smiles": "CC(C)=CC1C(C(=O)OCc2coc(Cc3ccccc3)c2)C1(C)C", "note": "(stereo not given)", "AC50": "50 µM (active)"}
{"smiles": "OC(c1ccc(Cl)cc1)(c1ccc(Cl)cc1)C(Cl)(Cl)Cl", "AC50": "72.4 µM (active)"}
{"smiles": "COC(=O)NS(=O)(=O)c1ccc(N)cc1", "outcome": "inactive"}
{"smiles": "CC(C)Oc1cccc(NC(=O)c2ccccc2C(F)(F)F)c1", "outcome": "inactive"}
{"smiles": "CS(=O)(=O)c1cc(C(F)(F)F)ccc1C(=O)c1cnoc1C1CC1", "outcome": "inactive"}
{"smiles": "CCOP(=O)(OCC)Oc1nc(Cl)c(Cl)cc1Cl", "AC50": "79.2 µM (active)"}
{"smiles": "CCOP(=S)(OCC)Oc1nc(Cl)n(C(C)C)n1", "AC50": "1.64 µM (active)"}
{"smiles": "CCOc1nc(F)cc2nc(S(=O)(=O)Nc3c(Cl)cccc3Cl)nn12", "AC50": "41.7 µM (active)"}
{"smiles": "COP(=S)(OC)SCn1nnc2ccccc2c1=O", "outcome": "inactive"}
{"smiles": "CNC(=O)N(C)c1nnc(C(C)(C)C)s1", "outcome": "inactive"}
{"smiles": "Clc1nc(Cl)nc(Nc2ccccc2Cl)n1", "outcome": "inactive"}
{"smiles": "Nc1c(Cl)c(Cl)nc(C(=O)O)c1Cl", "outcome": "inactive"}
{"smiles": "Nc1c(Cl)c(F)nc(OCC(=O)O)c1Cl", "outcome": "inactive"}
{"smiles": "CC1(C)CCC(=Cc2ccc(Cl)cc2)C1(O)Cn1cncn1", "note": "(stereo not given)", "outcome": "inactive"}
{"smiles": "CSC(=O)c1c(C(F)F)nc(C(F)(F)F)c(C(=O)SC)c1CC(C)C", "AC50": "49.8 µM (active)"}
{"smiles": "CCCCC(C#N)(Cn1cncn1)c1ccc(Cl)cc1", "note": "(stereo not given)", "AC50": "91.7 µM (active)"}
{"smiles": "O=C(O)c1c(Cl)ccc2cc(Cl)cnc12", "outcome": "inactive"}
{"smiles": "O=P(O)(O)CCCl", "outcome": "inactive"}
{"smiles": "Cc1cnc(C2=NC(C)(C(C)C)C(=O)N2)c(C(=O)O)c1", "note": "(stereo not given)", "outcome": "inactive"}
{"smiles": "CCOC(=O)C(C)OC(=O)c1cc(Oc2ccc(C(F)(F)F)cc2Cl)ccc1[N+](=O)[O-]", "note": "(stereo not given)", "outcome": "inactive"}
{"smiles": "COC(=O)N(C(=O)N1CO[C@@]2(C(=O)OC)Cc3cc(Cl)ccc3C2=N1)c1ccc(OC(F)(F)F)cc1", "AC50": "40 µM (active)"}
{"smiles": "CC1(C)C(C=C(Cl)Cl)C1C(=O)OC(C#N)c1cccc(Oc2ccccc2)c1", "note": "(stereo not given)", "outcome": "inactive"}
{"smiles": "Cc1cc(C)nc(Nc2ccccc2)n1", "outcome": "inactive"}
{"smiles": "O=c1n(Cl)c(=O)n(Cl)c(=O)n1Cl", "outcome": "inactive"}
{"smiles": "CO/N=C(/C1=NOCCO1)c1ccccc1Oc1ncnc(Oc2ccccc2Cl)c1F", "AC50": "29.2 µM (active)"}
{"smiles": "COCC(=O)N(c1c(C)cccc1C)C(C)C(=O)OC", "note": "(stereo not given)", "outcome": "inactive"}
{"smiles": "C=CCOC(=O)C(C)(C)OC(=O)c1cc(-n2c(=O)cc(C(F)(F)F)n(C)c2=O)ccc1Cl", "outcome": "inactive"}
{"smiles": "COC(=O)c1c(C(F)F)nc(C(F)(F)F)c(C2=NCCS2)c1CC(C)C", "outcome": "inactive"}
{"smiles": "CN=C=S", "outcome": "inactive"}
{"smiles": "CC(C)NC(=O)N1CC(=O)N(c2cc(Cl)cc(Cl)c2)C1=O", "outcome": "inactive"}
{"smiles": "COc1cc(OC)nc(NC(=O)NS(=O)(=O)c2ncccc2OCC(F)(F)F)n1", "outcome": "inactive"}
{"smiles": "COP(=O)(OC)O/C(C)=C/C(=O)N(C)C", "AC50": "11 µM (active)"}
{"smiles": "CCOc1cc(C(C)(C)C)ccc1C1COC(c2c(F)cccc2F)=N1", "note": "(stereo not given)", "outcome": "inactive"}
